In the library only some 9.2% were active in any assay of this set; here they are far more common.
FLuc counter: firefly luciferase modulation, counter-screen for miR-21 project. P08659. purified FLuc, Km substrates, luminescence inhibition. Potency, µM (top dose mostly 57.5 µM), inactives show top-dose activity change, negative = inhibition, actives largely listed as inhibitors. 6.9% of 360,000 active. AID 588342;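 note: plate controls were vehicle for no effect and reference inhibitor for full effect; nearly all actives have a fitted effect of over 55% in size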
Target sequence (P08659 whole entry, looked up): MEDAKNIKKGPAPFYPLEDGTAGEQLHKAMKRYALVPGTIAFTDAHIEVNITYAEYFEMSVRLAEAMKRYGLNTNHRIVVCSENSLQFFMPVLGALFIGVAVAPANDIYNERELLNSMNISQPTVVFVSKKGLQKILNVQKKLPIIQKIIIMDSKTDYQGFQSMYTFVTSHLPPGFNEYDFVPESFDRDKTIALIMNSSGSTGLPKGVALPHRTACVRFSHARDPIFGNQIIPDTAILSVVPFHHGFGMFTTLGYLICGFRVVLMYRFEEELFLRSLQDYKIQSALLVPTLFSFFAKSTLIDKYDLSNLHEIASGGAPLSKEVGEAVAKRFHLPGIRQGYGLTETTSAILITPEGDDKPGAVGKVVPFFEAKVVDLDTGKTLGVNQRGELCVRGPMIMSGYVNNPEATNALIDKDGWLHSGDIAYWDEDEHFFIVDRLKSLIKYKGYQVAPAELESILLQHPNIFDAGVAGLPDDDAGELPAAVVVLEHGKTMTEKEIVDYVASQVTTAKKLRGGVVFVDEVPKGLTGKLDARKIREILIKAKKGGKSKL
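Purified P. pyralis luciferase (10nM final) with 10uM D-luciferin and 10uM ATP (Km levels) in 50mM Tris acetate pH 7.5, 10mM Mg acetate, 0.01% Tween-20, 0.05% BSA; qHTS 6-point titration, ~60 µM downward; luminescence read.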
ELG1 genotoxic: genotoxicity induction in ELG1-luciferase HEK293T cells | HEK293T ELG1-luciferase reporter, luminescence, 16 h | Potency, µM (highest dose often 46 µM), for the others: at the top dose activity change, positive = activation, actives largely listed as activators | 1.3% of 330,000 active; note: % of control where 0% means no effect; nearly all actives have a fitted effect of over 60% in size
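Cells (2,000/well) expressing the ELG1-luciferase fusion are dosed by pin tool and kept 16 hr at 37 °C, 5% CO2. Signal comes from ONE-Glo luciferase reagent after 30 min at room temperature.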
NPC1 promoter act: activates the NPC1 promoter; Potency, µM (doses to about 9.22 µM), for the others: at the highest dose activation, most hits filed as activators; 2.4% of 320,000 active; AID 485313; Huh7 NPC1 promoter luciferase reporter, 24 h; note: % of control where 0% means no effect; nearly all actives have a fitted effect of over 60% in size
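Compounds in DMSO were transferred onto Huh7 NPC1-luciferase reporter cells pre-incubated 2 h; after 24 h at 37 °C, Amplite reagent was dispensed and luminescence recorded 10 min later.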
SMN2 splice enh: increases expression of the SMN2 splice variant; HEK293 SMN2-luciferase splicing reporter, luminescence, 30-36 h; Potency, µM (doses to about 46.1 µM), without a hit: top-dose activity change, positive = activation, hits mostly activators; 2.8% of 210,000 active; note: % of control where 0% means no effect; nearly all actives have a fitted effect of over 55% in size
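HEK293 cells carry an SMN2 minigene-luciferase reporter in which exon 7 inclusion puts luciferase in frame. Cells were seeded at 2000 cells/well, attached for 10-12 hours, then exposed to compounds for 30-36 hours at 37C before ONE-Glo luminescence.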
ELG1 DNA repair: ELG1-dependent DNA repair inhibition. AID 504467. Potency, µM (series often up to 46.1 µM), for inactives: at the top dose activity change, negative = inhibition, most hits filed as inhibitors. 2.3% of 330,000 active. HEK293T ELG1-luciferase reporter, luminescence, 16 h; DNA damage induced by 5-fluorouridine; note: % is set by controls: 0 for no effect and ±100 for the full control effect; nearly all actives have a fitted effect of over 55% in size
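Overnight (16 hr) co-exposure of 2,000 cells/well to 5-fluorouridine and compound at 37 °C preceded detection. Luciferase was quantified via ONE-Glo luminescence; loss of signal denotes inhibition.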
Rab9 promoter act: Rab9 promoter activation | Potency, µM (highest dose often 9.22 µM), for inactives: at the top dose activation, negative = inhibition, actives largely listed as activators | Huh7 Rab9 promoter-luciferase reporter, luminescence, 24 h | 2.8% of 320,000 active; note: % of control where 0% means no effect; nearly all actives have a fitted effect of over 60% in size
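Measured in stably transfected Huh7 cells bearing a Rab9 promoter–luciferase construct: 24 h compound treatment at 37 °C, followed by luminescence detection.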
Active calls of the source: *; u = inconclusive; x = not tested or not shown; [ ] = remark or other dose. Calls come from the whole dose curve; as a rule, active = well fitted curve in the direction sought with a large enough effect; inconclusive = small, poorly fitted or top-dose-only effect, or another doubt; inactive = no such curve, though single readings can be large; an effect the other way counts as inactive or inconclusive. Potency is the fitted concentration of half-maximal effect.

SMILES	FLuc counter	ELG1 genotoxic	NPC1 promoter act	SMN2 splice enh	ELG1 DNA repair	Rab9 promoter act
CC1(c2ccccc2)NC(=O)N(CC(=O)N(CC(=O)Nc2ccccc2C(F)(F)F)Cc2ccco2)C1=O (stereo unspecified)	5%	-1%	-1%	x	-4%	-4%
CCCCNC(=O)N1CCN(c2ccnc3cc(Cl)ccc23)CC1	-1%	-9%	0%	x	21µM*	1%
CCOc1ccc(/C=N/NC(=O)c2cc3c(OC)cc(OC)c(OC)c3[nH]2)cc1	u	-16%	-6%	x	8.2µM*	-5%[1.84 µM]
Brc1ccc(-c2nnc(-c3cccc(Br)c3)o2)cc1	9.5µM*	19%	3.2µM*	23%	11%	-34%
CC(C)Sc1nc(SCC(=O)NCc2ccco2)c2c3c(sc2n1)COC(C)(C)C3	9.5µM*	u	7%	-1%	2.3µM*	13%
Cc1ccnc(NC(=O)CNC(=O)c2ccc(C)s2)c1	u	u	15%	x	u	-12%
COc1cc(OC)cc(C(=O)NNC(=O)c2ccccn2)c1	3%	u	-4%	x	u	-4%
O=C(/C=C/c1ccc2c(c1)OCO2)N1CCN(c2ccccc2F)CC1	u	0%	1%	6%	9%	-6%
CNC(=O)c1ccc2snnc2c1	-1%	-7%	-1%	2%	9%	-2%
O=C(O)c1cccc(CSc2ncn[nH]2)c1	19µM*	-1%	12%	x	9%	u
O=C(CN1C(=O)COc2ccc(S(=O)(=O)N3CCCCCC3)cc21)NCc1ccc(Cl)cc1	-4%	x	x	x	x	x
Cc1c(-c2ccccc2)[nH]n2c(=O)c3c(nc12)CCCC3	15µM*	u	u	11µM*	u	u
CCOC(=O)Cc1csc(NC(=O)c2cc(C)c(C)s2)n1	8.5µM*	0%	u	x	8%	23%
Cc1ccn2cc(-c3cccc(NC(=O)C(C)C)c3)nc2c1	6µM*	u	25%	14µM*	u	u
COc1ccc(C(=O)N2CCC3(CC2)CN(c2ccccc2)C3)cc1	x	x	x	-44%	x	x
CCCN(CCC)C(=O)CSc1nnc2cc(C)c3ccccc3n12	-2%	x	x	x	x	x
CCOC(=O)C1CCN(C2=NC(=O)/C(=C/c3ccccc3OC)S2)CC1	u	0%	8%	x	1%	-1%
Cc1ccc(Nc2nc(-c3cccnc3)nc3ccccc23)cc1	-4%	-12%	-20%	x	u	-12%
COC(=O)c1cccc(NC(=O)Cc2coc3cc(OC)ccc23)c1	17µM*	0%	21%	-41%	u	u
CC1CCCC(C)N1C(=O)Cn1cc(/C=C2/C(=O)Nc3ccccc32)c2ccccc21 (stereo unspecified)	0%	-10%	-2%	-16%	u	-8%
CCOC(=O)C(NS(=O)(=O)c1ccc(Br)cc1)C(C)C (stereo unspecified)	1%	0%	7%	3%	3%	7%
COc1cc(/C=C2/C(=N)N3C(=NC2=O)SN=C3S(=O)(=O)C(C)C)ccc1OS(=O)(=O)c1ccccc1	-1%	-1%[9.26 µM]	-2%	x	16%	3%
O=S(=O)(Nc1cc(S(=O)(=O)N2CCOCC2)ccc1NCC1CCCO1)c1ccccc1 (stereo unspecified)	4%	0%	1%	x	-17%	-2%
O=C(CSc1ncccc1C(=O)Oc1ccccc1Cl)Nc1ccc(C(F)(F)F)cc1Cl	1%	x	x	x	x	x
COc1ccc(OCC(O)CNS(=O)(=O)c2ccc(C)cc2)cc1 (stereo unspecified)	-1%	-2%	0%	x	-15%	-3%
SMILES	FLuc counter	ELG1 genotoxic	NPC1 promoter act	SMN2 splice enh	ELG1 DNA repair	Rab9 promoter act
Cc1nc2cc(NC(=O)Nc3cccc([N+](=O)[O-])c3)ccc2n1C	1.9µM*	u	0.35µM*	x	u	0.71µM*
O=S(=O)(Nc1nc2ccccc2nc1NCC1CCCO1)c1cc(Cl)ccc1Cl (stereo unspecified)	1%	-7%	-3%	x	u	-3%
O=Cc1c[nH]c2cccc(OCc3ccccc3)c12	11µM*	11%	17%	x	u	30%
COc1ccc2c(c1)sc1nc(-c3ccccc3)cn12	0.034µM*	u	-14%	0.4µM*	u	u
COC(=O)C(C)N1C(=O)S/C(=C/c2cc(C)n(C(C)C)c2C)C1=O (stereo unspecified)	13µM*	u	1%	14%	u	3.2µM*
Cc1cc(NC(=O)Nc2cccc(Cl)c2)n(-c2ccccc2)n1	-1%	-2%	0%	x	0%	-1%
COc1cccc(C(=O)NNC(=O)c2ccccc2)c1	u	12µM*	2.5µM*	x	u	3.5µM*
C/C=C/c1ccc(OCCn2nnc3ccccc32)c(OC)c1	17µM*	u	26%	x	u	u
CC(C)COc1ccc(Nc2ncnc3ccc(Br)cc23)cc1	-9%	x	x	-1%	x	x
O=C(Nc1ccccc1C(=O)O)c1ccc2ccccc2n1	6µM*	u	u	u	u	u
CC(NC(=O)c1cc(-c2ccc3c(c2)OCO3)nc2ccccc12)C(C)(C)C (stereo unspecified)	-14%	0%	0%	6%	-2%	-3%
O=C(/C=C/Nc1cccc(O)c1)c1ccccc1	0.17µM*	u	u	u	u	23%
O=C(O)CCC(=O)NNC(=O)CCC(=O)Nc1ccccc1	1%	-8%	3%	10%	1%	-2%
CCCN(C(=O)CSc1n[nH]c(-c2ccc(OC)cc2)n1)c1c(N)n(Cc2ccccc2)c(=O)[nH]c1=O	11µM*	3%	-2%	x	16%	-4%
COc1ccc(NC(=O)C(=O)c2cn(CC(=O)N3CCCC3)c3ccccc23)cc1OC	u	-12%	-11%	x	-21%	4%
COc1ccc(NC(=O)COC(=O)c2ccc(Cl)c(S(N)(=O)=O)c2)c([N+](=O)[O-])c1	-2%	0%	1%	x	8%	1%
CCOC(=O)N1CCC(NC(=O)Cn2ncc3c4ccccc4n(C)c3c2=O)CC1	19µM*	9%	11%	7%	u	12%
COC(=O)[C@H](Cc1ccccc1)NC(=O)O[C@H]1C(=O)c2cc(OC)ccc2O[C@@H]1c1ccc(OC)c(Br)c1	x	x	x	4%	x	x
COC(=O)c1cn[nH]c1NC(=S)Nc1ccc(Cl)c(Cl)c1	0.43µM*	0.41µM*	0.63µM*	10µM*	u	0.35µM*

Source: PubChem
